# Results as given in PubChem BioAssay (EPA / NIEHS).
# “And” between values parts separate entries of the source, which are not always exact repeats. Equal entries are not always repeated. Some structures have more than one record in an assay (separate samples or runs), and their calls can disagree. The source made the active and inactive calls. How the source made its calls: active means hit-call score of the fitted dose curve at least 0.9, where 1 is the maximum; inactive means score below 0.9.
# Test: BSK_SAg_Proliferation: Cell Proliferation Assessment in the BioMAP Diversity Plus: SAg Assay (AID 2283095)
# Conditions: primary human HUVEC with PBMC
# Method: BSK_SAg is a cell-based, multiplexed-readout assay that uses umbilical vein endothelium and peripheral blood mononuclear cells, a human vascular primary cell co-culture, with measurements taken at 24 hours after chemical dosing in a 96-well plate.BSK_SAg_Proliferation is an assay component in the BSK_SAg assay. It measures protein content, a form of viability reporter, as detected with absorbance signals by Sulforhodamine staining technology. Data from the assay component BSK_SAg_Proliferation was analyzed into 1 assay endpoint. This assay endpoint, BSK_SAg_Proliferation, was analyzed with bidirectional fitting relative to DMSO as the negative control and baseline of activity. Using a type of viability reporter, measures of total protein for gain or loss-of-signal activity can be used to understand the viability at the cellular-level. Furthermore, this assay endpoint can be referred to as a secondary readout, because this assay has produced multiple assay endpoints where this one serves a viability function. To generalize the intended target to other relatable targets, this assay endpoint is annotated to the cell cycle intended target family, where the subfamily is proliferation.
# The levels of cell surface (or secreted, indicated by the prefix "s") biomarker endpoints were measured by ELISA. Overt cytotoxicity to cells in confluent adherent cultures (all systems other than the BT system) was assessed by measuring total protein levels using sulforhodamine B (SRB) staining in parallel cultures at the time of biomarker measurements, indicated as SRB endpoints. For proliferation assays for adherent cell types, individual cell types are cultured at sub-confluence and relative cell numbers quantified by SRB staining at time points optimized for each system (48 h: 3C and CASM3C systems; 72 h: BT and HDF3CGF systems; 96 h: SAg system). SRB was performed by staining cells with 0.1% SRB after fixation with 10% TCA and reading wells at 560 nm.Viability and proliferation of PBMC (T cells) was quantified by Alamar Blue reduction for the SAg and BT systems. For PBMC viability (referred to as PBMC Cytotoxicity within the assay endpoint names), cells were plated (75,000/well in a 96-well plate) and then chemical samples added for 1 h before addition of activators, SEB and TSST-1 (20 ng/mL final concentration each). Cells were incubated for 90 h. Then, Alamar Blue (20 uL/well) (Invitrogen, Cat DAL1100) was added for 6 h, and the plates were read with a fluorescence microplate reader at 546/580 nm (excitation/emission). For PBMC proliferation, cells were plated and activated as above but incubated for only 16 h prior to addition of Alamar Blue. Plates were read after 6 h.
Compound,outcome,AC50
C=CCOCC(O)CCl (configuration not stated),inactive,–
CCO[Si](C)(OCC)OCC,inactive,–
CCOc1nc(F)cc2nc(S(=O)(=O)Nc3c(Cl)cccc3C(=O)OC)nn12,inactive,–
c1ccc(-c2ccccn2)nc1,inactive,–
O=C(c1ccc(O)cc1)c1ccc(O)cc1O,inactive,14.2 µM (active)
CN1C(=O)N(C)C(O)C1O (configuration not stated),inactive,–
C=CC(=O)OCC(Br)CBr (configuration not stated),–,1.66 µM (active)
c1ccc2c(c1)ccc1cc3c(ccc4ccccc43)cc12,inactive,–
S=C(NC1CCCCC1)NC1CCCCC1,inactive,–
CCCCCCCCc1ccc(Nc2ccc(CCCCCCCC)cc2)cc1,inactive,–
Nc1ccc(N)c(Cl)c1,–,14.8 µM (active) and 12.7 µM (active)
COCc1c(C(C)C)nc(C(C)C)c(/C=C/[C@@H](O)C[C@@H](O)CC(=O)O)c1-c1ccc(F)cc1,–,0.0185 µM (active)
CCO[Si](CCCN=C=O)(OCC)OCC,inactive,–
COc1ccc2nc(N)sc2c1,inactive,–
c1ccc2c(c1)ccc1ncccc12,inactive,–
CCCCC/C=C\C/C=C\CCCCCCCC(=O)OC,–,13.1 µM (active)
CCCCC(CC)COC(=O)c1ccccc1O (configuration not stated),–,17.8 µM (active)
N#[N+]c1ccc2c(S(=O)(=O)[O-])cccc2c1O,inactive,–

Compound,outcome,AC50
CC(C)C(=O)C(C)C,inactive,–
CCCCC(CC)COCC1CO1 (configuration not stated),inactive,–
CCOC(=O)c1ccccc1C(=C1C=C(Br)C(=O)C(Br)=C1)c1cc(Br)c(O)c(Br)c1,–,18.3 µM (active) and 20.1 µM (active)
O=Nc1ccc(O)cc1,inactive,–
CCCCCCCCCCCCCCCC[N+](C)(C)CC,–,0.314 µM (active)
CCCCNc1ccc(NCCCC)c2c1C(=O)c1ccccc1C2=O,inactive,–
CC(C)(c1cc(Br)c(OCCO)c(Br)c1)c1cc(Br)c(OCCO)c(Br)c1,–,0.479 µM (active)
CC1OC1C1CCC2(C)OC2C1 (configuration not stated),inactive,–
O=C(Cl)c1cc(C(=O)Cl)cc(C(=O)Cl)c1,–,12.7 µM (active)
O=C(Nc1ccccc1SSc1ccccc1NC(=O)c1ccccc1)c1ccccc1,–,3.19 µM (active)
CO[Si](OC)(OC)c1ccccc1,inactive,–
C=C[Si](OC(C)=O)(OC(C)=O)OC(C)=O,inactive,–
C=CC=CC=CCCCCC,–,6.71 µM (active)
C/C=C\C/C=C/CCCCCCCCOC(C)=O,–,26.7 µM (active)
O=c1c2ccccc2oc2ccccc12,inactive,–
C#CC1(O)CC[C@H]2[C@@H]3CCC4=CCCC[C@@H]4[C@H]3CC[C@@]21C (some centres not stated),–,12.3 µM (active)
C=CCOc1c(Br)cc(Br)cc1Br,inactive,–
O=C1CCCN1CCO,inactive,–
